Reference: PubChem BioAssay (NCI)
The panel holds about 83,000 compounds, 20% with a hit somewhere; the sample as a whole holds those more often.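 Single-concentration screen, 48 h exposure, 96-well plates. Endpoint: percent growth. Below 10 = active.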 Calls of active or inactive are those of the source.

Tests used:
Experiment in all cases: NCI-60 one-dose screen, 48 h (100 = growth as untreated, 0 = no growth, -100 = all killed)
Conditions in all cases: 10 µM unless noted
[1] = tested on: SK-MEL-2 melanoma
[2] = tested on: EKVX NSCLC
[3] = tested on: SN12C renal
[4] = tested on: UO-31 renal
[5] = tested on: TK-10 renal
[6] = tested on: ACHN renal
[7] = tested on: CAKI-1 renal
[8] = tested on: A498 renal
[9] = tested on: CCRF-CEM leukemia
[10] = tested on: MOLT-4 leukemia

Measured: growth

COc1ccc(C(=O)OC2C(OC3C(O)COC(O[C@H]4C[C@H]5[C@@H]6CC=C7C[C@@H](O)CC[C@]7(C)[C@H]6CC[C@]5(C)[C@H]4[C@H](C)C(=O)CCC(C)C)C3OC(N)=O)OCC(O)C2O)cc1 (stereo not given in full)
active: [1] -62% | [4] -39% | [5] -1.71% | [7] -36.7% | [8] -80.1% | [9] -25.8% | [10] -42.3%
inactive: [2] 19.5% | [3] 44.7% | [6] 40.5%

CN(C)c1nc(-c2ccco2)n2nc(-c3ccc(Cl)cc3)cc2n1
inactive: [1] 99.2% | [2] 84.2% | [3] 86.6% | [4] 20.7% | [5] 23.1% | [6] 28.5% | [7] 74.1% | [8] 75.8% | [9] 86.7% | [10] 86.8%

CN1C(=O)C(C2=NNC(c3ccccc3C(=O)O)C2)C(=O)N(C)C1=O (stereo not given)
inactive: [1] 98.9% | [2] 102% | [3] 97.2% | [4] 86.5% | [5] 96.9% | [6] 106% | [7] 86.6% | [8] 90.8% | [9] 96% | [10] 93.8%

O=C1/C(=C/N2N=C(c3ccc(Cl)cc3)CC2c2ccccc2O)SC(=S)N1c1cccc(C(F)(F)F)c1 (stereo not given)
active: [10] 8.36%
inactive: [1] 90.7% | [2] 52.5% | [3] 52.6% | [4] 24.9% | [5] 78.3% | [6] 55.3% | [7] 55.5% | [8] 65.8% | [9] 30%

CC(C)(C)OC(=O)N1CCCN(CCNc2nccc(-c3c(-c4cccc(O)c4)nc4sccn34)n2)S1(=O)=O
inactive: [1] 103% | [2] 112% | [3] 82.7% | [4] 74.5% | [5] 121% | [6] 66.6% | [7] 49.4% | [8] 127% | [9] 75.8% | [10] 90.8%

Oc1ccc(-c2nc3ccccc3s2)cc1CN(Cc1ccccn1)Cc1ccccn1
active: [1] 3.08% | [2] 5.39% | [4] -31.8% | [5] 2.77% | [6] 4.42% | [7] -15.8% | [9] 6.5% | [10] 2.86%
inactive: [3] 20.3% | [8] 31.9%

CC1CCN(CCCCCOc2ccc3oc4ccc(Cl)cc4c(=O)c3c2)CC1
inactive: [1] 88.1% | [2] 75.1% | [3] 70.9% | [4] 63.1% | [5] 75.7% | [6] 93.8% | [7] 80.3% | [8] 78.7% | [9] 40.4% | [10] 26.6%

O=S1(=O)NCCN1CCNc1nccc(-c2c(-c3cccc(O)c3)nc3sccn23)n1
inactive: [1] 72.1% | [2] 111% | [3] 95.2% | [4] 116% | [5] 130% | [6] 97% | [7] 80.8% | [8] 118% | [9] 88.1% | [10] 110%

COc1ccc(-c2cnc(-c3ccncc3-c3cccc(OC)c3)o2)cc1
inactive: [2] 58.1% | [3] 15% | [4] 42.6% | [5] 30.5% | [6] 17.1% | [7] 32% | [8] 35.3% | [10] 11.5%
active: [1] 5.27% | [9] 3.12%

Clc1ccc(-c2nc(-c3cccs3)no2)cc1
inactive: [1] 103% | [2] 85.4% | [3] 100% | [4] 71.3% | [5] 74.6% | [6] 101% | [7] 99.5% | [8] 108% | [9] 91.9% | [10] 96.3%

C=C(c1ccc(C(=O)NCCCn2ccnc2)cc1)c1cc2c(cc1C)C(C)(C)CCC2(C)C
active: [4] -20.4% | [6] -16.6% | [7] -35.6%
inactive: [1] 55.9% | [2] 27.1% | [3] 19.5% | [5] 84.9% | [8] 116% | [9] 13.5% | [10] 11.1%

CCCNCCC(C)=O
inactive: [1] 118% | [2] 89.6% | [3] 102% | [4] 92.4% | [5] 101% | [6] 106% | [7] 106% | [8] 94.2% | [9] 107% | [10] 112%

COC1(OC)C2(Cl)CCC1(Cl)C(Cl)=C2Cl
inactive: [1] 95.2% | [2] 104% | [3] 96.8% | [4] 94.6% | [5] 119% | [6] 109% | [7] 109% | [8] 91% | [9] 103% | [10] 105%

CC1CCCN(CCCCOc2ccc(-c3ccc(C#N)cc3)cc2)C1 (stereo not given)
inactive: [1] 88.6% | [2] 88.9% | [3] 89.3% | [4] 74.5% | [5] 80.6% | [6] 111% | [7] 98.7% | [8] 82.4% | [9] 59.4% | [10] 83.4%

C=C1C(=O)O[C@H]2[C@H]1CC/C(COC(=O)N[C@@H](Cc1c[nH]c3ccccc13)C(=O)OC)=C\CC[C@@]1(C)O[C@@H]21
active: [5] -23.2% | [6] 7.04% | [9] -12.3% | [10] -13.2%
inactive: [1] 41.3% | [2] 55.4% | [3] 33.4% | [4] 41.3% | [7] 29.7% | [8] 91.9%

CC1(C)CC(=O)c2cc3c(N)c(C(=O)Nc4ccc(Cl)cc4)sc3nc2C1
inactive: [1] 101% | [2] 93.2% | [3] 110% | [4] 109% | [5] 95.2% | [6] 117% | [7] 134% | [8] 75.6% | [9] 97.2% | [10] 104%

Nc1ccc(C2=NNC(=O)Cc3cc4c(cc32)OCCO4)cc1Cl
inactive: [1] 36.8% | [2] 63.9% | [3] 61.1% | [4] 61.2% | [5] 72.3% | [6] 53.3% | [7] 48.4% | [8] 56.3% | [9] 42.5% | [10] 34.8%

O=C(CC(=O)C(F)(F)C(F)(F)C(F)(F)F)c1cc2ccccc2o1
inactive: [1] 106% | [2] 100% | [3] 103% | [4] 87.5% | [5] 108% | [6] 110% | [7] 94.8% | [8] 125% | [9] 102% | [10] 102%

CC(C)CCSc1nc(Nc2ccccc2)c(C#N)c(-c2ccc(F)cc2)n1
inactive: [1] 90.6% | [2] 65.1% | [3] 38.9% | [4] 30% | [5] 20.6% | [6] 13.4% | [7] 55.5% | [8] 40% | [9] 49.3% | [10] 51.5%

O=C(CC(=O)c1cccc(Cl)c1)c1cccc(Cl)c1
inactive: [1] 60.4% | [2] 20.5% | [3] 23.2% | [4] 42.7% | [5] 46.6% | [6] 31.2% | [7] 23.4% | [8] 79.2% | [9] 11.4% | [10] 21.7%

COc1cc(C2C(C#N)=C(N)Oc3cc4c(cc32)OCO4)cc2c1OCO2 (stereo not given)
active: [8] 8.65%
inactive: [1] 56.6% | [2] 55.7% | [3] 35.2% | [4] 46.3% | [5] 72.1% | [6] 35% | [7] 60.8% | [9] 18.2% | [10] 20.3%

Fc1ccc(-c2nc(-c3ccc(-c4nc5ccc(F)cc5[nH]4)cc3)no2)cc1
inactive: [1] 102% | [2] 85.1% | [3] 84.3% | [4] 84.4% | [5] 119% | [6] 71% | [7] 81.3% | [8] 79.6% | [9] 74.9% | [10] 94.8%

COc1cc(/C=C/c2cc(/C=C/c3ccc(O)c(OC)c3)n(C(=O)Nc3ccc(F)c(Cl)c3)n2)ccc1O
active: [1] -25% | [2] -17.7% | [3] 2.06% | [4] -17% | [6] 5.73% | [7] -39.1% | [8] -13.6% | [9] 0.872% | [10] -17.7%
inactive: [5] 24%

c1cc2c(cc1-c1cnc3nonc3n1)OCO2
inactive: [1] 115% | [2] 93.4% | [3] 103% | [4] 87.9% | [5] 105% | [6] 73.3% | [7] 84.4% | [8] 86.9% | [9] 46% | [10] 80.3%

Clc1ccc(C2=NN[C@H](c3cn(-c4ccccc4)nc3-c3ccccc3)C2)cc1
inactive: [1] 91.4% | [2] 35.3% | [3] 51.2% | [4] 105% | [5] 99.2% | [6] 53.1% | [7] 19.6% | [8] 91% | [9] 78.3% | [10] 77.9%

COc1cc(NCC(O)CN(CC(C)C)CC(C)C)c2ncccc2c1 (stereo not given)
inactive: [1] 100% | [2] 93.2% | [3] 84.6% | [4] 88.6% | [5] 113% | [6] 87.6% | [7] 99.2% | [8] 70% | [9] 57.8% | [10] 74.9%

CN1C(=O)N(C)C2C1NN=c1s/c(=C\c3ccc(C(F)(F)F)cc3)c(=O)n12 (stereo not given)
inactive: [1] 47.7% | [2] 45.2% | [3] 41.2% | [4] 49.6% | [5] 55.5% | [6] 44.6% | [7] 29.6% | [8] 18.4% | [9] 11.7% | [10] 37.2%
